hERG WT inh – qHTS for Inhibitors of KCHN2 3.1: Wildtype qHTS. AID 720551, 2013. activity change, % at 1.84 µM. Voltage-gated inwardly rectifying potassium channel KCNH2 (Homo sapiens), Q12809. 340,000 compounds, 0.37% hits. U2OS, BacMam KCNH2, thallium flux FluxOr; active compounds read low;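 active means maximum activity change below -70%; inconclusive means maximum activity change between -70% and -50%; inactive means maximum activity change above -50%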
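U2OS cells were transduced with wild-type KCNH2 virus (2.03 x 10^8 / mL) for 4 h at room temperature, then cultured overnight at 37 C. Thallium flux was read with FluxOr dye. Rate constants were normalized to DMSO controls.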
RXFP1 agonist – qHTS Assay for Agonists of the Relaxin Receptor RXFP1; Relaxin receptor 1 (Homo sapiens), Q9HBX9; HEK293T-RXFP1 cAMP TR-FRET, 30 min; response scale: percent of porcine relaxin response, buffer zero; Potency, µM (titrated, usually from 57.5 µM), for inactives: at the highest dose activation, hits mostly activators; 370,000 compounds, 0.3% hits; AID 2676, 2010; active means well fitted activation curve with a large enough effect; inconclusive means small, poorly fitted or top-dose-only effect; further: potency means the concentration at half of the fitted maximal effect; nearly all actives have a fitted effect of over 60% in size
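HEK293 cells stably expressing RXFP1, treated 30 min at 37C with compounds plus PDE4 inhibitor Ro 20174; cAMP measured by HTRF TR-FRET. Normalized to buffer and 29 nM porcine relaxin; EC50 by Hill fit.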
KCNH2 3.1 inh – qHTS for Inhibitors of KCHN2 3.1: Mutant qHTS; 340,000 compounds, 0.95% hits; AID 720553, 2013; activity change, % (tested at about 1.8 µM); U2OS KCNH2 3.1, thallium flux FluxOr; active compounds read low;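 active means maximum activity change below -70%; inconclusive means maximum activity change from -70% to -50%; inactive means maximum activity change above -50%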;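 further: thallium influx rate constant from kinetic fluorescence after stimulation buffer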
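Kinetic fluorescence (2 min after stimulation buffer) measures Tl+ influx through KCNH2 3.1 expressed by viral transduction in U2OS cells; the rate constant is normalized against DMSO controls serving as positive and negative references.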
RXFP1 antag – qHTS Assay for Antagonists of the Relaxin Receptor RXFP1; activity change, negative = inhibition, % at 57.5 µM; Relaxin receptor 1 (Homo sapiens), Q9HBX9; 350,000 compounds, 0.59% hits; HEK293-RXFP1, relaxin-stimulated cAMP HTRF, 30 min; active compounds read low;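 active means activity change of -60% or lower, but not beyond a set lower limit; inconclusive means change between -60% and -40%, or beyond the set limit; inactive means change above -40%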
pAkt inh – HTS Assay for Inhibitors of Akt Phophorylation: Primary Screen. Neuro2A IGF-stimulated pAkt S473 HTRF, 20 min; active compounds read low. activity change, % for hits at 50 µM. 360,000 compounds, 0.32% hits. AID 651550, 2012; in the data active means activity change below about -80%; inconclusive means mostly about -51% to -80%
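Neuro2A cells in DMEM with 0.5% FBS, overnight at 37 deg C, given compound at single 50 µM final, then IGF (6 nM final) for 20 min at 37 deg C. Lysed; phospho-Akt Ser473 by HTRF after 24 h, 665/615 ratio.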
* hit, by the source's call; i = inactive; ? = inconclusive; . = no result shown. A selection: hits, their analogues and other compounds. The true share with any hit is near 1.7%. On the % scale 0 is the no-effect control and ±100 the full control effect.

SMILES	hERG WT inh	RXFP1 agonist	KCNH2 3.1 inh	RXFP1 antag	pAkt inh
CCOc1ccc(NC(=O)CN2CCN(CC(=O)Nc3ccc(F)cc3F)CC2)cc1	.	-1%	.	-11	.
O=C(Nc1ccc(N=Nc2ccccc2)cc1)c1ccccc1Cl	-3	0%	-98*	-22	i
CCOc1cc(C2C(C(=O)OC)=C(C)N=C3SC(C)C(=O)N32)ccc1OC(C)=O (stereo not drawn)	0	2%	-16	9	i
O=C(Nc1ncc(Cc2ccc(SC(F)F)cc2)s1)c1ccc(OC(F)F)cc1	4	7%	-82*	-11	i
COc1ccc(-c2cc(C(F)(F)F)nc(SCCC(=O)Nc3cc(C)on3)n2)cc1	-8	9%	-1	9	i
Cc1ccccc1Cn1c(CCCNC(=O)C2CCCCC2)nc2ccccc21	.	-1%	.	.	.
NC(=O)c1cccn1Cc1cccc(Cl)c1	11	0%	-3	4	i
Cc1ccc2nc(N/N=C\c3ccc([N+](=O)[O-])o3)nc(-c3ccccc3)c2c1	-44	0%	-97*	-4	i
Cc1cc(C)c2sc(N(CCN(C)C)C(=O)c3c(F)cccc3F)nc2c1	9	1%	4	-34	i
COc1cc(/C=N/NC(=O)C(=O)/C=C2\NC3(CCCC3)Cc3ccccc32)ccc1O	3	0%	-26	-37	i
Cc1cc(OCC(=O)N2CCc3ccccc3C2)c2c(-c3ccccc3)cc(=O)oc2c1	-203*	-1%	-21	1	i
CCOC(=O)c1c(NC(=O)CSc2nnnn2-c2ccccc2OCC)sc2c1CC(C)(C)NC2(C)C	-19	0%	-81*	-18	i
Cn1c(N2CCN(C(c3ccccc3)c3ccccc3)CC2)nc2ccccc21	-48	1%	-86*	-11	i
CC1(C(=O)N/N=C/c2ccccc2)CC1(Br)Br (stereo not drawn)	-20	-1%	0	-21	i
COc1ccc(-c2cnnc(N/N=C/c3ccc(-c4ccc([N+](=O)[O-])cc4)o3)n2)cc1	-11	-2%	-149*	2	i
CS(=O)(=O)N1CCN(c2ccc(NC(=O)c3ccc(-c4ccc(Cl)cc4)o3)cc2)CC1	12	2%	-32	-4	?
COc1cccc(OC)c1OCCCCN1CCC(Cc2ccccc2)CC1	-8	0%	-71*	-7	i
COc1ccc(OCCCC(=O)OC(C)C(=O)Nc2ccc(S(N)(=O)=O)cc2)cc1 (stereo not drawn)	-4	0%	15	9	i
Brc1cc2c(cc1Br)OCCOCCOCCOCCO2	10	1%	10	-32	i
COc1ccc(Nc2nc(NCc3ccco3)nc(N)c2[N+](=O)[O-])cc1	5	0%	6	5	i
CC1(C(=O)Nc2ccc3[nH]ncc3c2)CCN1C(=O)CC(c1ccccc1)c1ccccc1 (stereo not drawn)	.	.	.	.	i
COc1cccc(C(=O)OCCCN(C)C)c1	15	-1%	9	10	i
COCCCNC(=O)c1sc2nc(C)c(C(=O)Nc3ccc(Cl)cc3)c(-c3ccc(Br)cc3)c2c1N	.	35µM*	.	-16	.
CC1CCN(CCCOc2ccc(OCc3ccccc3)cc2)CC1	16	1%	-80*	4	i
CC(C)(C)c1ccc2c(c1)OC(C(=O)N/N=C\c1ccccn1)CO2 (stereo not drawn)	1	-2%	-38	-61*	i
O=C(N/N=C/C(c1ccccc1)c1ccccc1)c1ccccc1F	-20	-1%	4	-31	i
COc1ccc(C)cc1NC(=O)C(Sc1nnc(Nc2cc(C)ccc2OC)s1)c1ccccc1 (stereo not drawn)	-121*	0%	-11	-36	i
CSc1ccc(/C=N/NC(=O)CN2CCN(Cc3ccc(Cl)cc3)CC2)cc1	-41	-2%	-106*	-6	i
Cc1cc(C)c2nc(N(CCCN(C)C)C(=O)c3ccc4c(c3)OCCO4)sc2c1	-8	0%	-86*	?	i
O=C(c1ccc(Cl)c(Cl)c1)N(Cc1ccco1)c1ccc(O)cc1	-6	-1%	1	-14	i
